{"source": "PubChem BioAssay AID493169", "about": "(National Center for Advancing Translational Sciences (NCATS), 2011)", "note": "Inconclusive results are not listed. Calls of active or inactive are those of the source. Calls come from the whole dose curve; as a rule, active = well fitted inhibition curve with a large enough effect; inconclusive = small, poorly fitted or top-dose-only effect; inactive = flat fitted curve, though single readings scatter. % is set by controls: 0 for no effect and ±100 for the full control effect; potency is the fitted concentration of half-maximal effect."}
{"assay": "CHOP2 Reporter Counterscreen Assay for Inhibitors of Ubiquitin-specific Protease USP2a;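 note: activated enterokinase alone at 50 pM in a cell-free format rather than USP2a or CHOP2; nearly all actives have a fitted effect of over 55% in size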", "details": "purified enterokinase, fluorogenic substrate, 485/531 nm; series mostly up to 38.3 µM; activity change, negative = inhibition: at the top concentration", "procedure,_shortened": "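Fluorescence (485/531 nm) read 10 min after adding 25nM reporter substrate to 50 pM activated EK preincubated 30 min RT with compound; Tris pH 8.0/CaCl2/CHAPS buffer. Data normalized to buffer-alone inhibition; concentration-response curves fitted.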"}
{"smiles": "Cc1ccc(N=C2NC(=O)/C(=C/C=C/c3ccco3)S2)cc1C", "Potency": "8.91 µM (active)"}
{"smiles": "COc1ccc2cc(CN(C(=O)Nc3ccccc3)C3CCCC3)c(=O)[nH]c2c1", "activity change, negative = inhibition": "-1.45% (inactive)"}
{"smiles": "Cc1cc(C)cc(OCC(=O)Nc2ccc(N3CCCC3)cc2)c1", "Potency": "10 µM (active)"}
{"smiles": "CCOc1ccccc1C(=O)N[C@H](C(=O)Nc1ccc(OC)c(S(=O)(=O)N2CCOCC2)c1)C(C)C", "activity change, negative = inhibition": "0.625% (inactive)"}
{"smiles": "O=c1oc2c(CN3CCCCC3)c(O)ccc2c2c1CCCCC2", "activity change, negative = inhibition": "1.4% (inactive)"}
{"smiles": "C=CC[C@H](CC(=O)N(CCO)Cc1ccccc1)C(=O)N[C@H](C)COC(=O)[C@@H](CC=C)CC(=O)OC(C)(C)C", "activity change, negative = inhibition": "0.348% (inactive)"}
{"smiles": "FC(F)Sc1ccc(NC(=S)NC2CCCCC2)cc1", "activity change, negative = inhibition": "-0.892% (inactive)"}
{"smiles": "O=C(Cc1cc(=O)[nH]c(=O)[nH]1)NCC1CCCO1", "note": "(stereo not given)", "activity change, negative = inhibition": "0.989% (inactive)"}
{"smiles": "CCOc1ccc2[nH]c(=O)c(CN(CCc3ccccc3)C(=O)c3cnccn3)cc2c1", "activity change, negative = inhibition": "3.23% (inactive)"}
{"smiles": "O=[N+]([O-])c1ccc(Sc2nnnn2-c2ccccc2)c(Cl)c1", "activity change, negative = inhibition": "-1.14% (inactive)"}
{"smiles": "CCOC(=O)N1CCN(CC(=O)n2c(C)c(C)c3ccccc32)CC1", "activity change, negative = inhibition": "-16.2% (inactive)"}
{"smiles": "CCOC(=O)N1CCN(C(=O)CN(c2ccc(C)c(C)c2)S(=O)(=O)c2ccccc2)CC1", "activity change, negative = inhibition": "-3.06% (inactive)"}
{"smiles": "COc1cccc(N2C(=O)C3CCCN3C2c2ccc(N(C)C)cc2)c1", "note": "(stereo not given)", "activity change, negative = inhibition": "1.86% (inactive)"}
{"smiles": "N#CC(c1ccccc1)c1ccc(C(=O)c2ccc(F)cc2)cc1", "note": "(stereo not given)", "activity change, negative = inhibition": "-2.54% (inactive)"}
{"smiles": "O=C(CSc1nc2ccccc2c(=O)n1CC1CCCO1)NCc1ccccc1", "note": "(stereo not given)", "activity change, negative = inhibition": "-3.39% (inactive)"}
{"smiles": "Cc1nc(N(C)C)c2sc(=S)n(C)c2n1", "activity change, negative = inhibition": "0.969% (inactive)"}
{"smiles": "CCC1=[N+](CC(=O)c2ccc(Br)cc2)CCn2c(C)ccc21", "activity change, negative = inhibition": "-22% (inactive)"}
{"smiles": "Cc1noc(C)c1NC(=O)Nc1ccc2c(c1)C(=O)N([C@H](C)CO)C[C@H](C)[C@@H](CN(C)S(=O)(=O)c1ccccc1)O2", "activity change, negative = inhibition": "-0.98% (inactive)"}
{"smiles": "O=C1COc2ccc(C(=O)COC(=O)/C=C/c3ccc(Br)o3)cc2N1", "Potency": "2.82 µM (active)"}
{"smiles": "C=CC[C@H](CC(=O)N[C@H](CO)Cc1ccccc1)C(=O)N[C@@H](COC(=O)[C@@H](CC=C)CC(=O)OC(C)(C)C)Cc1c[nH]c2ccccc12", "activity change, negative = inhibition": "0.391% (inactive)"}
{"smiles": "Cc1ccc(C(=O)Oc2coc(CSc3nnc(NC(=O)c4cccs4)s3)cc2=O)cc1", "Potency": "3.16 µM (active)"}
{"smiles": "COCCn1nnnc1CN(CCc1ccccc1)Cc1cc2ccc(C)cc2[nH]c1=O", "activity change, negative = inhibition": "0.684% (inactive)"}
{"smiles": "CCC(C)(C(=O)NC1CCCCC1)N(C(=O)C1CCC(=O)N1)c1ccccc1", "note": "(stereo not given)", "activity change, negative = inhibition": "-1.78% (inactive)"}
{"smiles": "COc1ccc(-c2csc(N3CCN(C(=O)c4ccco4)CC3)n2)cc1", "activity change, negative = inhibition": "4.54% (inactive)"}
{"smiles": "CN(C)c1cccc(C(=O)NNC(=O)C23CC4CC(CC(C4)C2)C3)c1", "activity change, negative = inhibition": "-0.132% (inactive)"}
{"smiles": "Cc1cccc(NC(=S)NCc2ccc3c(c2)cc(C)n3C)c1C", "activity change, negative = inhibition": "2.98% (inactive)"}
{"smiles": "Cc1ccc(NC(=O)c2cc3c(=O)oc4ccccc4c3s2)nc1", "activity change, negative = inhibition": "7.35% (inactive)"}
{"smiles": "CCCCCCCCCCCCCCCCn1cc[n+](C)c1", "Potency": "10 µM (active)"}
{"smiles": "COc1cc(-c2nc(-c3ccc4c(c3)-c3ccccc3S4(=O)=O)c(-c3ccccc3)[nH]2)cc(OC)c1O", "activity change, negative = inhibition": "0.409% (inactive)"}
{"smiles": "O=[N+]([O-])c1cc(-c2nnc(Nc3ccccc3)c3ccccc23)ccc1N1CCOCC1", "activity change, negative = inhibition": "-0.475% (inactive)"}
{"smiles": "O=C(N/N=C/c1ccc(-c2ccc(Cl)c(C(=O)O)c2)o1)c1cc2c(ccc3ccccc32)o1", "Potency": "11.2 µM (active)"}
{"smiles": "O=C(NCCN1C(=O)CSC1=O)C1CC(=O)N(c2ccccc2)C1", "note": "(stereo not given)", "activity change, negative = inhibition": "4.98% (inactive)"}
{"smiles": "CC(C)CC(=O)NC(=S)Nc1nc(-c2ccc(Cl)cc2)cs1", "activity change, negative = inhibition": "2.17% (inactive)"}
{"smiles": "CCOc1ccccc1N1C(=O)CC(Nc2ccc(N3CCOCC3)cc2)C1=O", "note": "(stereo not given)", "activity change, negative = inhibition": "-7.95% (inactive)"}
{"smiles": "O=C(CN1C(=O)/C(=C2\\SC(=S)N(CCS(=O)(=O)O)C2=O)c2ccccc21)Nc1cccc(Br)c1", "Potency": "12.6 µM (active)"}
{"smiles": "CCN(CC(=O)Nc1ccc(NC(C)=O)cc1)C(=O)c1ccc(N2CCC(C)CC2)c([N+](=O)[O-])c1", "activity change, negative = inhibition": "-7.26% (inactive)"}
{"smiles": "O=C(Nc1cccc(S(=O)(=O)N2CCCC2)c1)c1cncc(Br)c1", "activity change, negative = inhibition": "-5.75% (inactive)"}
{"smiles": "C#CCOCCOCCOCCNc1nc(N2CCN(C(=O)CCCCCCCCCCNC(=O)Cn3cc(CCCCCN)nn3)CC2)nc(N2CCN(C(=O)CCCCCCCCCCNC(=O)Cn3cc(CCCCCN)nn3)CC2)n1", "Potency": "10 µM (active)"}
{"smiles": "CCCNC(=O)CS(=O)Cc1nc(-c2ccccc2C)oc1C", "note": "(stereo not given)", "activity change, negative = inhibition": "1.46% (inactive)"}
{"smiles": "CCN1C(=O)C(NC(C)=O)c2cc(OC)ccc21", "note": "(stereo not given)", "activity change, negative = inhibition": "1.84% (inactive)"}
